# Measured values as given in article PMC4336329 (PLoS ONE, 2015).
# The campaign covered roughly 310,000 compounds. About 14,000 (4.5%) showed an effect of 50% or more. Effects have a minus sign here. Many of the other results were omitted from the sample, so strong results are more common in it than they were.
# Target: human ether-à-go-go-related gene (hERG) potassium channel (human, UniProt Q12809)
# Experiment: primary screen, population patch clamp on CHO cells stably expressing hERG; higher = less effect of the substance
# 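Also: peak tail current of the secondary pulse compared with the same well before compound.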
# human ether-à-go-go-related gene (hERG) potassium channel, sequence (Q12809 whole entry, looked up): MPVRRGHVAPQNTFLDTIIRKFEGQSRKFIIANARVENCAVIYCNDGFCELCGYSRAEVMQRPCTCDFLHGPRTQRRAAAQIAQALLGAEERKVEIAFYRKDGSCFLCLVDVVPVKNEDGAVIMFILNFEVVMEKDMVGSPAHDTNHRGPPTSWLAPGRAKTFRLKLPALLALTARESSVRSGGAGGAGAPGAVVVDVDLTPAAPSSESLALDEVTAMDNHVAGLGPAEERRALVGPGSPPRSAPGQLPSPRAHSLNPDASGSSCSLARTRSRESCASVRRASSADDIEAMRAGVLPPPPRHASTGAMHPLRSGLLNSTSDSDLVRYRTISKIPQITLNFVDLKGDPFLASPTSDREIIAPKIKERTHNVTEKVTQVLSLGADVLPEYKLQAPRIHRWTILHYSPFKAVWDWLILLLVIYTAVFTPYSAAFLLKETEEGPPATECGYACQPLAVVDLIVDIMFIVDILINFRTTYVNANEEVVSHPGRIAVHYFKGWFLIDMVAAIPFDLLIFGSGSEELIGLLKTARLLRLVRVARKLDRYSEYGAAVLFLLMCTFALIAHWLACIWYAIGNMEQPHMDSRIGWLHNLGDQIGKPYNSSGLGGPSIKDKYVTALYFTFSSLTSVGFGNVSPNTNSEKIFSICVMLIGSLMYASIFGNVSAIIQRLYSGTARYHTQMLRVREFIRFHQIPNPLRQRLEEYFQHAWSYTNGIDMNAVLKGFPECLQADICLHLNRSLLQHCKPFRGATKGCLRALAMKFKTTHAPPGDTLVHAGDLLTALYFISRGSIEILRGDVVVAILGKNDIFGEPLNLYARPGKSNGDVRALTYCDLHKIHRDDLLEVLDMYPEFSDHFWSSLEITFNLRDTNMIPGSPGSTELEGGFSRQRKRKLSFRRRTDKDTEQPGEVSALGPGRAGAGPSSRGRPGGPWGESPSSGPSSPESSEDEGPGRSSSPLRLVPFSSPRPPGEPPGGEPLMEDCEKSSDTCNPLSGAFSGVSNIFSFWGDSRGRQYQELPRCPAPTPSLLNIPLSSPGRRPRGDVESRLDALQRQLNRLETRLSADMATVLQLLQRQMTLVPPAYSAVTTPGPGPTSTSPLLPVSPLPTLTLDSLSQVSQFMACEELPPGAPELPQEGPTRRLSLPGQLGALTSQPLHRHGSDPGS
row,Compound,"hERG current change (%, negative = inhibition) at 10uM [%]"
1,CCCn1c(NC(=O)c2cccc(C)c2C)nc2ccccc21,-26.7
2,Cc1cc(OC(C)C(=O)N[C@H](C(=O)O)c2ccccc2)c2c3c(c(=O)oc2c1)CCC3 (stereo partly drawn),-3.23
3,O=C(Nc1cccc([N+](=O)[O-])c1)C1CC(=O)N(Cc2ccccc2)C1 (stereo not drawn),-53.2
4,COc1ccc(NS(=O)(=O)c2cccc(C(=O)NCC(c3ccco3)N3CCCC3)c2)cc1 (stereo not drawn),-36.8
5,CCOC(=O)C1(CCCc2ccccc2)CCN(S(C)(=O)=O)CC1,-8.15
6,CCOc1ccc(NC(=O)CSc2nc3ccccc3c(=O)n2CCCC(=O)N2CCCC2)cc1,-23.8
7,O=C(Oc1cccc(-c2cnc3ccccc3n2)c1)c1ccco1,-5.02
8,COc1ccc(NC(=O)CN(C)C(=O)c2ccc3c(c2)NC(=O)CS3)cc1,-10.2
9,COc1cccc(/C=C/C(=O)OCC(=O)c2c[nH]c3ccccc23)c1,13
10,Cc1nc2c(-c3ccc(F)cc3)c(C)nn2c(C)c1CCC(=O)N1CCOCC1,-53.3
11,CCOC(=O)c1ccc(NC(=O)CN2C(=O)C(C)SC(C)C2=O)cc1 (stereo not drawn),8.95
12,COc1cc(C(=O)NC(=S)Nc2ccc(NC(=O)c3ccco3)cc2)cc(OC)c1OC,-6.61
13,CCc1ccc(OCC(=O)NCC(c2ccc(Cl)cc2)N2CCCCC2)cc1 (stereo not drawn),-6.4
14,Cc1cc[n+](CC[n+]2ccc(C)cc2)cc1.[Br-],16.7
15,O=C(CN1CCN(Cc2ccccc2)CC1)N/N=C/c1ccc(Br)s1,-60
16,CNC(=O)CCCN1C(=O)c2ccccc2Sc2ncccc21,23.9
17,O=C(CC(c1ccccc1)c1ccccc1)NCC(O)c1ccc([N+](=O)[O-])cc1 (stereo not drawn),-58.1
18,CC(=O)N1CCN(C(=O)COc2ccc3oc4c(c3c2)CCCC4)CC1,-25.4
19,Cc1sc(NC(=O)c2ccco2)c(C(c2cccnc2)N2CCN(CCO)CC2)c1C (stereo not drawn),-20.9
20,Cc1ccccc1OCc1ccc(C(=O)N2CCOCC2)o1,6.86

row,Compound,"hERG current change (%, negative = inhibition) at 10uM [%]"
1,OCCN(CCO)CC(O)COc1ccc(Br)cc1 (stereo not drawn),3.82
2,CCOC(=O)N1CCN(C(=O)Cn2ccc3c(OC)cccc3c2=O)CC1,6.78
3,CN1CCN(c2ccccc2NC(=O)c2ccc(OCc3ccccc3)cc2)CC1,-41.9
4,COc1ccc(NC(=O)CCc2nnc3ccc(N4CCC(C)CC4)nn23)cc1,-22.9
5,COc1ccc(-c2nc(CN3CCC(C(=O)N4CCOCC4)CC3)c(C)o2)cc1C,-6.98
6,COc1ccc(N(C(C)C(=O)N/N=C/c2cccnc2)S(C)(=O)=O)cc1 (stereo not drawn),-3.44
7,Cc1cc(CN(C)C(=O)c2ccc(OC3CCN(CCc4ccccc4)CC3)cc2)on1,-74.1
8,Cc1ccccc1N1CCN(CC(=O)NCc2ccc(Cl)cc2)CC1,-27
9,COC(=O)CCCC1=CC2=C(c3ccccc3)C(=O)C(C)(OC(=O)C3CCCC3)C(=O)C2=CN1CC1CC1 (stereo not drawn),-39.9
10,CC1(C)CC(=O)c2c(nc3ccccc3c2N)C1,-28.8
11,CC(C)(C)CN1CCN(Cc2cc3ccccc3[nH]2)CC1CCO (stereo not drawn),-8.03
12,O=C(Nc1ccccc1N1CCCCC1)c1ccccc1F,-14.5
13,CC(=O)Nc1ccc(S(=O)(=O)Nc2ccc3c(c2)OCCO3)cc1Cl,15.5
14,CC(=O)c1ccc(OCC(=O)N(C)CC(=O)Nc2ccc(N3CCOCC3)cc2)cc1,9.61
15,COc1ccc(C(C)=O)cc1CSc1nc2cc(C(=O)O)ccc2c(=O)n1Cc1ccccc1,12.7
16,CCCN(CC(=O)Nc1ccccc1OC)C(=O)c1ccc(S(=O)(=O)Nc2ccccc2)cc1,-53.4
17,O=P(c1ccccc1)(c1ccccc1)C(c1ccco1)N1CCOCC1 (stereo not drawn),9.93
18,O=C(Nc1ccc(Cc2ccc(NC(=O)C3CC3)c(O)c2)cc1O)C1CC1,8.31
19,CCCCn1c(O)c(N=NC(=O)c2ccncc2)c2cc(Br)ccc21,-68.1
20,CCOC(=O)c1ccc(COC(=O)CNC(=O)CNC(=O)Cc2ccccc2)cc1,-57.2

row,Compound,"hERG current change (%, negative = inhibition) at 10uM [%]"
1,Cc1ccc(SCC(=O)NCc2ccncc2)cc1,-6.77
2,COc1ccc(C(=O)NC(=S)NNC(=O)COc2ccccc2)cc1,-2.47
3,CCOC(=O)C(C)Sc1nnc(Cc2cc(=O)[nH]c(=O)[nH]2)n1-c1cccc(OC)c1 (stereo not drawn),0.328
4,CC(C)OC(=O)c1cc2c(ccn2-c2ccc(F)cc2)n1CC(=O)N1CCN(C(=O)c2ccco2)CC1,-69.2
5,C/C(=N/NC(=O)c1ccc(Br)o1)c1cccc(NC(=O)c2ccc(F)cc2)c1,-58.9
6,CC(C)OCC(O)CN1CCN(CC(O)COc2ccc3c(c2)OCO3)CC1 (stereo not drawn),-33.3
7,Cc1ccc(-n2nnc3c(=O)n(CC(=O)N4CCOCC4)cnc32)cc1,-3.25
8,CCN(CC)c1ccc(/C=N/NC(=O)Cc2cccs2)cc1,-16.6
9,COc1cc(NC(=O)C2=C(C)OCCS2)c(Cl)cc1C(=O)NCCN(C)C,-3.65
10,O=C(NCCN1CCN(C(=O)c2ccc(F)cc2)CC1)c1ccc(F)cc1,-70.1
11,CCN1C(=O)/C(=C/C2=Cc3ccccc3OC2C)SC1=S (stereo not drawn),14.7
12,CC1CCN(c2ccc3nnc(CCC(=O)Nc4cc(F)ccc4F)n3n2)CC1,-37.5
13,O=C(/C=C\c1ccc2c(c1)OCO2)CC1(O)C(=O)Nc2ccccc21 (stereo not drawn),-0.111
14,CCCNC(=S)NC1CC2CCC(C1)N2Cc1ccccc1 (stereo not drawn),-35.7
15,COc1ccc(NC(=O)CCN2CC(C)OC(C)C2)c(OC)c1.Cl (stereo not drawn),13.2
16,Cl.NS(=O)(=O)c1ccc(CCNCc2cc(Cl)ccc2OCc2ccccc2)cc1,-74.5
17,CC(=O)Nc1cccc(NC(=O)CSc2nc(=O)n(CCCN3CCOCC3)c3c2CCC3)c1,0.499
18,Cc1ccccc1C(=O)NC1CCN(Cc2nnnn2CCc2ccccc2)CC1,-8.14
19,O=C(Nc1ccc(C(=O)O)cc1)/C(=C/c1ccc2c(c1)OCO2)NC(=O)c1cccc(Br)c1,7.25
20,CCOC(=O)C1(Cc2cccc(OC)c2)CCN(Cc2ccccc2OC)CC1,-51.3
